Targets with a hit are over-represented here; the source holds about 7,900 in all. About 0.6% of all pairs of compound and target were hits. Unmarked numbers belong to inactive results.
Experiments:
Test in all cases: log2 fold change, soluble protein after heating vs DMSO (PISA); higher = thermal stabilisation; K562 cells, 10 uM, 30 min; active = over 0.2 and 3.5 SD of the protein, either way, in both replicates (recomputed)
[1] = compound: C1COCCN1CCN2C3=CC=CC=C3N=C2NC(=O)C4=CC(=CC=C4)[N+](=O)[O-] [IRAK-1-4 Inhibitor I]
Outline: (§1)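 For each measurement, 10 μM compound was applied for 30 min to K562 cells at 2×10^6 cells/mL. Aliquots were heated for 3 min across 48°C-58°C, pooled, and extracted in PBS with 0.5% NP-40 at 4°C; the supernatant after 21,000xg for 90 min was soluble protein. This was quantified by TMTpro 16plex LC-MS/MS with channel sums equalised, and thermal stability was reported relative to control samples from duplicates, on a log2 fold-change scale.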

[2] = compound: C=CC(=O)N1CCC[C@@H](n2nc(-c3ccc(Oc4ccccc4)cc3)c3c(N)ncnc32)C1 [ibrutinib]
Outline: as §1

[3] = compound: CC(=O)c1cnc2ccc(-c3cc(Cl)c(O)c(Cl)c3)nc2c1N[C@H]1CC[C@H](CN(C)C)CC1
Outline: as §1

[4] = compound: CC(C)(C)Cn1c(N)nc2ccc(-c3[nH]c(C(C)(C)C)nc3-c3ccc(F)cc3)nc21 [ralimetinib]
Outline: as §1

[5] = compound: CC(C)(O)CC(=O)NCCn1ccc2ncnc(Nc3ccc(Oc4cccc(C(F)(F)F)c4)c(Cl)c3)c21
Outline: as §1

[6] = compound: CC(C)C1=C2N=C(C=C(N2N=C1)NCC3=CC=CC=C3)NCCCCCCN
Outline: as §1

[7] = compound: CC(C)C[C@@H](C=O)NC(=O)[C@H](CC(C)C)NC(=O)[C@H](CC(C)C)NC(=O)OCc1ccccc1
Outline: as §1

[8] = compound: CC(C)N(C[C@H]1O[C@@H](n2cnc3c(N)ncnc32)[C@H](O)[C@@H]1O)[C@H]1C[C@@H](CCc2nc3cc(C(C)(C)C)ccc3[nH]2)C1 [pinometostat]
Outline: as §1

[9] = compound: CC1=C(C(CC(=O)N1)C2=CC=C(C=C2)C(F)(F)F)C(=O)NC3=C(C=C4C(=C3)C=NN4)F
Outline: as §1

[10] = compound: CC1=C(C2=C(C=C1)C(=O)C3=CC=CC=C3N2CCCN)C
Outline: as §1

[11] = compound: CC1=C(C=C(C=C1)NC(=O)C2=CC(=CC=C2)C(C)(C)C#N)NC3=CC4=C(C=C3)N=CN(C4=O)C
Outline: as §1

[12] = compound: CC1=C(C=C(C=C1)NC(=O)C2=CC(=CC=C2)N(C)C)NC(=O)C3=CC=C(C=C3)O
Outline: as §1

[13] = compound: CC1=CC=C(C=C1)SC2=C3C=C(SC3=CN=C2)C(=O)N
Outline: as §1

[14] = compound: CC1=NC(=CC=C1)C2=C(N=C(N2)C(C)(C)C)C3=CC4=NC=CN=C4C=C3
Outline: as §1

[15] = compound: CCCCN(Cc1ccc(C(=O)NO)cc1)C(=O)Nc1ccccc1 [Nexturastat A]
Outline: as §1

[16] = compound: CCCS(=O)(=O)Nc1ccc(F)c(C(=O)c2c[nH]c3ncc(-c4ccc(Cl)cc4)cc23)c1F [vemurafenib]
Outline: as §1

[17] = compound: CCCS(=O)(=O)Nc1ccc(F)c(C(=O)c2c[nH]c3ncc(Cl)cc23)c1F
Outline: as §1

[18] = compound: CCCc1cc(C)[nH]c(=O)c1CNC(=O)c1cc(-c2ccnc(N3CCN(C)CC3)c2)cc2c1cnn2C(C)C
Outline: as §1

[19] = compound: CCN(CC)Cc1ccc2cc(COC(=O)Nc3ccc(C(=O)NO)cc3)ccc2c1 [givinostat]
Outline: as §1

[20] = compound: CCN(CCCOc1ccc2c(Nc3cc(CC(=O)Nc4cccc(F)c4)[nH]n3)ncnc2c1)CCOP(=O)(O)O [barasertib]
Outline: as §1

Chain of UniProt O94874 (O94874 whole entry, looked up): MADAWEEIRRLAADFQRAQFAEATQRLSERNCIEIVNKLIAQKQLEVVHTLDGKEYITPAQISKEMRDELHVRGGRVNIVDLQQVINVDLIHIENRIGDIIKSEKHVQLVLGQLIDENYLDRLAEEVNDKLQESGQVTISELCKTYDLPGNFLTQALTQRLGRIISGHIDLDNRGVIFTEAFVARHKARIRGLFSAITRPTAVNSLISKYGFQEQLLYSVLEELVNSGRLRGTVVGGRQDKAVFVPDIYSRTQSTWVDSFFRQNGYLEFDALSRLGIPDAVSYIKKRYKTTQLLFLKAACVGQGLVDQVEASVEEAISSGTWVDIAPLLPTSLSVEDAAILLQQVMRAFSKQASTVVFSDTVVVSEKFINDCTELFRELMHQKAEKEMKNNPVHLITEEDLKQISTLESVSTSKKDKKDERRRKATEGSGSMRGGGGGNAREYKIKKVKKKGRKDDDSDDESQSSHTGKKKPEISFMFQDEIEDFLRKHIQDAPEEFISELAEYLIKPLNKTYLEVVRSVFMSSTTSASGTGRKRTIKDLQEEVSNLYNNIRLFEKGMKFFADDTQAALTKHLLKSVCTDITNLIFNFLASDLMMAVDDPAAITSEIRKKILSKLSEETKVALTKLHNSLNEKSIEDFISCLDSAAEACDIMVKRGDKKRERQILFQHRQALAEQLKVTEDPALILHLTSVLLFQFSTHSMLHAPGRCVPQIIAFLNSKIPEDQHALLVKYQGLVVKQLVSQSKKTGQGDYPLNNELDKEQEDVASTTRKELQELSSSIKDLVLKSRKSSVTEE
Chain of UniProt O43379 (O43379 whole entry, looked up): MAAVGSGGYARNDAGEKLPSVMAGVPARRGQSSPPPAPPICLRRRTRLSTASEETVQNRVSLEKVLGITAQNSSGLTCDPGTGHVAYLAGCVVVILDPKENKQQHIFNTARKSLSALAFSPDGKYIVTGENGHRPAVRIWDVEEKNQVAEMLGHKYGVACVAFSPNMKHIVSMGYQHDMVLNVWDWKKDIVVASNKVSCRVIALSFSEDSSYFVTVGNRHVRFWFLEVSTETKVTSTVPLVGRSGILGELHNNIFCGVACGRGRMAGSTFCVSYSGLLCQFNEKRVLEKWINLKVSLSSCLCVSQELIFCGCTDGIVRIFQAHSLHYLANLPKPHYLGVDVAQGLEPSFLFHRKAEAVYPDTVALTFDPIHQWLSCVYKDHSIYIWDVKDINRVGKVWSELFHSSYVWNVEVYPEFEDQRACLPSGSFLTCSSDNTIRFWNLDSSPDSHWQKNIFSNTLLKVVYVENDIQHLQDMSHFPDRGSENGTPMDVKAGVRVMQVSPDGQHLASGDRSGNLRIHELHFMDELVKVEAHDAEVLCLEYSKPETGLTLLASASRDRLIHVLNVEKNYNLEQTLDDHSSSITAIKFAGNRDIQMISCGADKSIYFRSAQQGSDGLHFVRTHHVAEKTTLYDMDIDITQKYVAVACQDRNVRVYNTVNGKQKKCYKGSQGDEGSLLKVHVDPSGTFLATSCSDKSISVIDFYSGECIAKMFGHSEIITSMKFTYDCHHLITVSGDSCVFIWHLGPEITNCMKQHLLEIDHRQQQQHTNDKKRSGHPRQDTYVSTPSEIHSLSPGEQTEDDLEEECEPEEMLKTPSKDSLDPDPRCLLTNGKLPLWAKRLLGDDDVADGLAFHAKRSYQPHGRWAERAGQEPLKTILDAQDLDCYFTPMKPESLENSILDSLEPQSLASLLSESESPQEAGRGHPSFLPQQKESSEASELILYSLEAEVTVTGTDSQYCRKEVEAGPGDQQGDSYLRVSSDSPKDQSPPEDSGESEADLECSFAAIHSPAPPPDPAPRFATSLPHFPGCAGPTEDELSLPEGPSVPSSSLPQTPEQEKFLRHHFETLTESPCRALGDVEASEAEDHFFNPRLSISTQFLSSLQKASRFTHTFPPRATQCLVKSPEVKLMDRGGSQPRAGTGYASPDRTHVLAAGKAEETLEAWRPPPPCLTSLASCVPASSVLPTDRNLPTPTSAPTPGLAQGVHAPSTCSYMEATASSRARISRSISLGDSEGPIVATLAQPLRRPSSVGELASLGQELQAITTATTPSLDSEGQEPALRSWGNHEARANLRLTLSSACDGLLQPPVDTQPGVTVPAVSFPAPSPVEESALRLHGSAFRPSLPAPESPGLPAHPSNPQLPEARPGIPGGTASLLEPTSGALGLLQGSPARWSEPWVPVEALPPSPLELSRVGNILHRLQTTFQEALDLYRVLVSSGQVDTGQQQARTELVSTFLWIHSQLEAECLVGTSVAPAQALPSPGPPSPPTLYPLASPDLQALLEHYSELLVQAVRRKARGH
Chain of UniProt O60784 (O60784 whole entry, looked up): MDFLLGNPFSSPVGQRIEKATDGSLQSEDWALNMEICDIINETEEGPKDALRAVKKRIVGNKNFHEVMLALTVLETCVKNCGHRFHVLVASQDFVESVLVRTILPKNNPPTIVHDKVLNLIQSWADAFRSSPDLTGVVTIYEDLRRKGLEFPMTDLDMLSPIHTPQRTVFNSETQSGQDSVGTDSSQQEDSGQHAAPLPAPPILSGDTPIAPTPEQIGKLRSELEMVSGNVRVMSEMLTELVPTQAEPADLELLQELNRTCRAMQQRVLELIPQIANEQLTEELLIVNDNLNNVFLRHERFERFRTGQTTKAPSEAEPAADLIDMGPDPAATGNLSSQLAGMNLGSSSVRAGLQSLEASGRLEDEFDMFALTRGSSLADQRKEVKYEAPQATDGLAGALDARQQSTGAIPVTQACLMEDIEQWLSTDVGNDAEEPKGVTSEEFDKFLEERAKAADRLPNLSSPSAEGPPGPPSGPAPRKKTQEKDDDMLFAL
Chain of UniProt Q9BXJ8 (Q9BXJ8 whole entry, looked up): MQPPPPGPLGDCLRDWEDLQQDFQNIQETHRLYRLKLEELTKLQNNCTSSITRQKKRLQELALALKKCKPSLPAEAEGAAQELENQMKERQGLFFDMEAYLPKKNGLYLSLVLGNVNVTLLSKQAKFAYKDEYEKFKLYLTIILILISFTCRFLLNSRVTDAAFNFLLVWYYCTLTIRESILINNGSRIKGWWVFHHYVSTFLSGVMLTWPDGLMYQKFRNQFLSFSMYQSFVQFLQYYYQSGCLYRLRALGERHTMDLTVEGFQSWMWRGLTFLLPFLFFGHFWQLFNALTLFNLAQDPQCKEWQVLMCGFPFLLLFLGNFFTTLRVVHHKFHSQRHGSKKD
Chain of UniProt Q9UID3 (Q9UID3 whole entry, looked up): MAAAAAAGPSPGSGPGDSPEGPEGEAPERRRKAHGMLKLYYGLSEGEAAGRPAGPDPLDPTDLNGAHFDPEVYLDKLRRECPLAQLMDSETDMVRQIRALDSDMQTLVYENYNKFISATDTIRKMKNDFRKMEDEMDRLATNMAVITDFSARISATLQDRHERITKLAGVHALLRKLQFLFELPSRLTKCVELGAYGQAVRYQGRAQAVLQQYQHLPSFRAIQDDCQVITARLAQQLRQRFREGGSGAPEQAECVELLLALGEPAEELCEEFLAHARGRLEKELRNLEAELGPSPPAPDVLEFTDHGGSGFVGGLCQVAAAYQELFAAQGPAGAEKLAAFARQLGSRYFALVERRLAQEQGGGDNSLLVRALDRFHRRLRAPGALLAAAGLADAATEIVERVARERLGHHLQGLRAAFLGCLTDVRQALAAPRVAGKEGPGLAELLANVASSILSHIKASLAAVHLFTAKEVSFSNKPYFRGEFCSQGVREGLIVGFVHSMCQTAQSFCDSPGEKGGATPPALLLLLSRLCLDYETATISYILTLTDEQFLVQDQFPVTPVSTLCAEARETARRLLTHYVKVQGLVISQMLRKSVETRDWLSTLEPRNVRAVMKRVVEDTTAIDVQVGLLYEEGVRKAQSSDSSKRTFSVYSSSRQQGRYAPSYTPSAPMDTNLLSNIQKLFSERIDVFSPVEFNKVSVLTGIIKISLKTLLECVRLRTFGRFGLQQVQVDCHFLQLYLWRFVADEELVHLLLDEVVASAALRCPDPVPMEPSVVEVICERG
Chain of UniProt Q9UDW1 (Q9UDW1 whole entry, looked up): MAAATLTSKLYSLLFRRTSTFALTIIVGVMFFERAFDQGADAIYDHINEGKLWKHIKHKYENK
Chain of UniProt Q969X6 (Q969X6 whole entry, looked up): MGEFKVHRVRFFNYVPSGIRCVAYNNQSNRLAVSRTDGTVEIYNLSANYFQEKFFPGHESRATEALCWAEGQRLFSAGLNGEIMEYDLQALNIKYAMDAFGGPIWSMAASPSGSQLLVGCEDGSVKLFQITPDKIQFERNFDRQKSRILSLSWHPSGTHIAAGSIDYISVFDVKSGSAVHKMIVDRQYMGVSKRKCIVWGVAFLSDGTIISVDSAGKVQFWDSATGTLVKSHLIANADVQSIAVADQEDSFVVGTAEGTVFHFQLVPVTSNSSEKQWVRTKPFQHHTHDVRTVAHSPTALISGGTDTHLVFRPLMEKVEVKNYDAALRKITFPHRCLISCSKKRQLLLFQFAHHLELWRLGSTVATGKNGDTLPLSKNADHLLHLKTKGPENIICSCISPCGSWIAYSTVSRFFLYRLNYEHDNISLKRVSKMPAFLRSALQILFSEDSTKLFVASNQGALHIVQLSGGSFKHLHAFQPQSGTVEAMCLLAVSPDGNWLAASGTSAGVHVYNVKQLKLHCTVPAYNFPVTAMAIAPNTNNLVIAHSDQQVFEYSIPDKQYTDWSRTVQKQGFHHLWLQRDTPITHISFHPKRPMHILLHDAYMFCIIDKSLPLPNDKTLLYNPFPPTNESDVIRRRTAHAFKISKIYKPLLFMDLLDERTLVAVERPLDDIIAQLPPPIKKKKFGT
Chain of UniProt Q9Y3C0 (Q9Y3C0 whole entry, looked up): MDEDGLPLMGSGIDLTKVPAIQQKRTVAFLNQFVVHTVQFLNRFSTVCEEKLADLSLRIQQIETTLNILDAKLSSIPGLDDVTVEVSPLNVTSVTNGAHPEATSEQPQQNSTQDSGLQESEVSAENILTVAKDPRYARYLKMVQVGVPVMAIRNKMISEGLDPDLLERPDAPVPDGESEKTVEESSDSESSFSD

Row | Target | log2 fold change [1] | log2 fold change [2] | log2 fold change [3] | log2 fold change [4] | log2 fold change [5] | log2 fold change [6] | log2 fold change [7] | log2 fold change [8] | log2 fold change [9] | log2 fold change [10] | log2 fold change [11] | log2 fold change [12] | log2 fold change [13] | log2 fold change [14] | log2 fold change [15] | log2 fold change [16] | log2 fold change [17] | log2 fold change [18] | log2 fold change [19] | log2 fold change [20]
1 | TOM1 isoform 2 (UniProt O60784) | 0.101 | 0.013 | 0.028 | 0.071 | -0.017 | -0.302 | 0.033 | 0.023 | -0.006 | 0.16 | 0.17 | 0.026 | 0.02 | 0.051 | -0.028 | 0.17 | 0.041 | 0 | 0.013 | -0.01
2 | WDR18 (UniProt Q9BV38) | -0.005 | -0.03 | -0.007 | 0.064 | 0.025 | 0.008 | -0.102 | 0.028 | 0.011 | -0.962 (active) | -0.042 | 0.08 | 0.016 | 0.014 | -0.035 | 0.04 | -0.003 | 0.004 | -0.025 | 0.013
3 | UTP4 (UniProt Q969X6) | 0.003 | 0.002 | 0.02 | -0.07 | 0.045 | 0.233 (active) | -0.014 | -0.017 | -0.019 | 0.343 (active) | -0.036 | 0.029 | 0.009 | -0.007 | -0.06 | -0.028 | -0.021 | -0.019 | -0.033 | -0.005
4 | WDR7 (UniProt Q9Y4E6) | -0.112 | -0.027 | -0.078 | 0.067 | -0.141 | -0.429 (active) | 0.1 | 0.062 | 0.029 | 0.122 | -0.029 | -0.008 | -0.016 | -0.025 | -0.216 | 0.091 | 0.083 | 0.202 | 0.067 | 0.03
5 | VPS39 (UniProt Q96JC1) | -0.055 | -0.015 | -0.036 | -0.018 | -0.039 | -0.265 | 0.031 | 0.032 | -0.027 | 0.008 | 0.049 | -0.015 | 0.011 | 0.031 | 0.014 | 0.041 | 0.059 | -0.029 | 0.019 | 0.053
6 | UQCR10 (UniProt Q9UDW1) | 0.036 | 0.019 | -0.077 | -0.05 | -0.056 | 0.031 | -0.127 | -0.016 | -0.008 | 0.057 | 0.103 | -0.086 | 0.069 | -0.014 | -0.049 | -0.042 | -0.018 | 0.007 | -0.05 | -0.042
7 | TOM1L1 (UniProt O75674) | 0.006 | -0.001 | -0.014 | -0.047 | -0.013 | 0.019 | 0.028 | -0.023 | 0.006 | -0.019 | -0.101 | 0.005 | 0.057 | 0.019 | -0.038 | 0.102 | 0.015 | -0.07 | 0.024 | 0.03
8 | WDR62 isoform 4 (UniProt O43379) | 0.085 | -0.069 | -0.579 (active) | 0.003 | -0.003 | -0.085 | 0.042 | 0.062 | 0.063 | -0.176 | -0.123 | -0.015 | -0.055 | -0.033 | 0.029 | 0.008 | 0.053 | -0.014 | 0.022 | 0.032
9 | UPF3B (UniProt Q9BZI7) | -0.099 | 0.158 | 0.265 | 0.27 | 0.057 | -0.02 | 0.19 | 0.394 | -0.002 | -0.183 | -0.047 | -0.004 | 0 | -0.053 | 0.29 | -0.108 | -0.069 | 0.139 | 0.03 | -0.058
10 | UFL1 (UniProt O94874) | -0.048 | -0.037 | -0.022 | 0.073 | -0.055 | -0.142 | 0.015 | 0.042 | -0.017 | 0.026 | -0.009 | -0.089 | 0.011 | 0.048 | 0.091 | 0.083 | 0.089 | 0.043 | 0.08 | 0.031
11 | VPS51 (UniProt Q9UID3) | 0.016 | -0.015 | 0.009 | 0.024 | -0.042 | -0.115 | 0.001 | 0.05 | 0.033 | 0.105 | 0 | -0.031 | -0.045 | 0.017 | 0.032 | 0.034 | 0.021 | 0.032 | 0.071 | 0.059
12 | WASHC3 (UniProt Q9Y3C0) | 0.096 | 0.015 | 0.023 | -0.033 | 0.024 | -0.166 | -0.041 | -0.074 | 0.059 | 0.032 | 0.011 | 0.015 | 0.049 | -0.008 | -0.051 | 0.005 | -0.006 | -0.08 | 0.004 | 0.017
13 | WASHC5 (UniProt Q12768) | -0.042 | 0.007 | -0.024 | 0.072 | -0.116 | -0.277 (active) | 0.003 | 0.067 | -0.049 | -0.014 | -0.011 | -0.011 | 0 | -0.006 | 0.052 | 0.004 | 0.004 | 0.065 | 0.085 | 0.077
14 | TMEM120A (UniProt Q9BXJ8) | -0.066 | -0.183 | -0.068 | -0.003 | -0.429 | -0.006 | -0.078 | 0.093 | -0.065 | 0.051 | 0.181 | 0.007 | 0.115 | -0.004 | -0.259 | 0.06 | 0.085 | -0.007 | 0.116 | -0.006
15 | UHRF1BP1L (UniProt A0JNW5) | 0.018 | -0.051 | -0.076 | -0.009 | 0.193 | 0.242 (active) | -0.004 | 0.03 | -0.027 | -0.019 | -0.079 | -0.031 | -0.038 | -0.032 | -0.054 | -0.039 | -0.033 | 0.027 | -0.033 | 0

— the supplement of paper PMC10849652
